Experimental data taken from PubChem BioAssay (Tox21).
Inconclusive results are not listed. Active and inactive are the calls of the source. The call rests on the fitted dose curve; in most records, active means well fitted inhibition curve with a large enough effect in the repeat runs; inconclusive means weak or mixed curves; inactive means flat fitted curve, though single readings scatter.

Each compound was assayed against Luciferin 4-monooxygenase (Photinus pyralis) (UniProt P08659) (assay: qHTS assay to identify small molecule inhibitors of firefly luciferase (AID 1224835; further: nearly all actives have a fitted effect of over 25% in size)). Details: purified P. pyralis luciferase, luminescence inhibition; series mostly up to 115 µM; activity change, negative = inhibition: at the top concentration.
Sequence of Luciferin 4-monooxygenase (Photinus pyralis) (P08659 whole entry, looked up): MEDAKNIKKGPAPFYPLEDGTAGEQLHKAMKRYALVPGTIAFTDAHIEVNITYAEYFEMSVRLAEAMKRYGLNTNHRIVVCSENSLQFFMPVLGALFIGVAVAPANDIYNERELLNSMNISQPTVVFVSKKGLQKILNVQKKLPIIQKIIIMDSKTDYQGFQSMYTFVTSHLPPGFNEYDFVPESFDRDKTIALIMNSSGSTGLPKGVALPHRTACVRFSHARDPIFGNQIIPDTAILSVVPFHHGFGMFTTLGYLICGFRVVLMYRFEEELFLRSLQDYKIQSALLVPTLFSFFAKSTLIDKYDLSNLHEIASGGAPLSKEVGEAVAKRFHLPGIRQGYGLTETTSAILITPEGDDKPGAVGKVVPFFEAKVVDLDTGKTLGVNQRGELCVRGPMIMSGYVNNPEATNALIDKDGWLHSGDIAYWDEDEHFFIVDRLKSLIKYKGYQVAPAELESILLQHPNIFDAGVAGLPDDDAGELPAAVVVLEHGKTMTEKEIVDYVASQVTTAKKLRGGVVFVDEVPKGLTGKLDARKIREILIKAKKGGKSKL
Source text: U.S. Tox21 Program National Center for Advancing Translational Sciences [NCATS] NIH Chemical Genomics Center [NCGC] U.S. Environmental Protection Agency [EPA] National Institutes of Environmental Health Sciences [NIEHS] National Toxicology Program [NTP] U.S. Food and Drug Administration [FDA] Tox21 Assay Overview: Firefly (Photinus pyralis) luciferase is one of the most commonly used transcriptional reporters. Firefly luciferase reporter-gene assays are generally considered one of the most sensitive assay types (Wood, 1995; Wood, 1998). However, it was initially observed, in 1991, by Thompson et al., that compounds that resemble the substrates of firefly luciferase (FLuc) can act as competitive inhibitors of the enzyme, and that these compounds, upon interaction with luciferase in the cell, can actually stabilize the protein and increase its half-life. Previous profiling work by other groups to determine the prevalence of compounds that affect FLuc enzymatic activity (PubChem AID 411) identified that ~3% of the MLSMR library (then at ~72K) inhibited FLuc. […] Thus the Tox21 10K library is profiled for activity against FLuc using a biochemical assay of purified FLuc and KM concentrations of FLuc substrates (D-luciferin and ATP).
These assay plates were then treated with 23nL of compound or DMSO using a Kalypsys pin tool, which allows for delivery of a 6-point interplate titration of each compound to the assay plate (quantitative HTS.) 1 uL of firefly luciferase mix (containing 50 mM Tris acetate, pH 7.6, 0.04 uM P. pyralis luciferase, 0.01% Tween, 0.05% BSA and dH2O) was then delivered by FRD to each well. Luciferase activity was then measured using a ViewLux CCD imager.
On the % scale 0 is the no-effect control and ±100 the full control effect.

SMILES | activity change, negative = inhibition | Potency
CCO[Si](OCC)(OCC)c1ccccc1 | 1.03% (inactive) | 
C1CCC2(CCCCO2)OC1 | 0.762% (inactive) | 
CC(C)(N)C#N | 0.686% (inactive) | 
CC/C=C\CCOC(C)OCC (stereo not given) | -1.21% [at 52.9 µM] (inactive) | 
Cc1nc(C2CCCCC2)c(-c2ccc(S(N)(=O)=O)c(F)c2)o1 | 0.89% [at 52.9 µM] (inactive) | 
CCN(CC#N)c1cccc(C)c1 | 3.37% (inactive) | 
CC(CO)(CO)[N+](=O)[O-] | 0.683% (inactive) | 
CCC(C)(CCCC(C)C)OC(C)=O (stereo not given) | 3.69% (inactive) | 
CC(C)NNC(=O)c1ccncc1 | 3.21% [at 52.9 µM] (inactive) | 
CCOC(=O)c1ccccc1 | 0.353% (inactive) | 
C=CCCCCCCCCC(=O)OCC | 1.23% (inactive) | 
CC(=O)c1cnccn1 | 3.1% (inactive) | 
COc1cc2c(cc1OC)-c1cc3ccc(OC)c(OC)c3c[n+]1CC2 | -1.66% (inactive) | 
C=COC(=O)C(C)(CC)CCC(C)C (stereo not given) | 0.991% (inactive) | 
Cc1ccc(C(=O)c2ccc(CC(=O)O)n2C)cc1 |  | 15.5 µM (active)
CCC(C(=O)NC(=O)NC(C)=O)c1ccccc1 (stereo not given) | 3.38% [at 52.9 µM] (inactive) | 
CCCC(=O)O[C@]1(C(=O)CC)CC[C@H]2[C@@H]3CCC4=CC(=O)CC[C@]4(C)[C@H]3[C@@H](O)C[C@@]21C | -3.98% [at 52.9 µM] (inactive) | 
C[N+]1(C)[C@@H]2CC(OC(=O)[C@H](CO)c3ccccc3)C[C@H]1[C@@H]1O[C@@H]12 (stereo not given in full) | 2.83% [at 52.9 µM] (inactive) | 
CC1CCC(CO)CC1 (stereo not given) | -5.88% (inactive) | 
CC(C)[C@H]1CC[C@@H](C)CC1=O | 0.535% (inactive) | 

SMILES | activity change, negative = inhibition | Potency
CCNS(=O)(=O)c1ccc(C)cc1 | -1.13% (inactive) | 
CN(C)CCCN(C)CCCN(C)C | -1.15% (inactive) | 
CC(C)(CCC(=O)O)C(=O)O | -0.0313% (inactive) | 
CCCCOC(=O)CCC(C)=O | 0.652% (inactive) | 
CC(=O)NC(=O)c1ccccc1O | -6.14% [at 52.9 µM] (inactive) | 
NC(=O)Cc1cccc2ccccc12 | -0.256% (inactive) | 
Cc1nc2ccc(CN(C)c3ccc(C(=O)N[C@@H](CCC(=O)O)C(=O)O)s3)cc2c(=O)[nH]1 | 0.803% [at 52.9 µM] (inactive) | 
CC(=O)O[C@@]12CO[C@@H]1C[C@H](O)[C@@]1(C)C(=O)[C@H](O)C3=C(C)[C@@H](OC(=O)[C@H](O)[C@@H](NC(=O)OC(C)(C)C)c4ccccc4)C[C@@](O)([C@@H](OC(=O)c4ccccc4)[C@H]21)C3(C)C | 0.614% [at 52.9 µM] (inactive) | 
CN1CCC(=C2c3ccccc3CCc3cccnc32)CC1 | 0.648% [at 52.9 µM] (inactive) | 
CC1=NS(=O)(=O)c2cc(Cl)ccc2N1 | 1.89% [at 52.9 µM] (inactive) | 
CCN[C@@H]1C[C@H](N)[C@@H](OC2OC(CN)=CCC2N)[C@H](O)[C@H]1O[C@H]1OC[C@](C)(O)[C@H](NC)[C@H]1O (stereo not given in full) | -1.17% [at 0.435 µM] (inactive) | 
CCCCCCCC1CCCC1=O (stereo not given) | -0.925% (inactive) | 
N[C@@H](CCC(=O)O)C(=O)O | 0.71% (inactive) | 
CC(COc1ccccc1)NN (stereo not given) | 3.97% [at 52.9 µM] (inactive) | 
COc1cc(C(=O)NCc2ccc(OCCN(C)C)cc2)cc(OC)c1OC | -3.5% [at 52.9 µM] (inactive) | 
C=C(C)C(=O)OCC1CCCO1 (stereo not given) | 0.0407% (inactive) | 
CNCCO | 0.586% (inactive) | 
COc1c(N2CCNC(C)C2)c(F)cc2c(=O)c(C(=O)O)cn(C3CC3)c12 (stereo not given) | 0.931% [at 52.9 µM] (inactive) | 
C[C@@H]1C[C@H]2[C@@H]3C[C@H](F)C4=CC(=O)C(Cl)=C[C@]4(C)[C@@]3(F)[C@@H](O)C[C@]2(C)[C@@]1(O)C(=O)CO | 1.78% [at 52.9 µM] (inactive) | 
NC(=O)N[C@@H](CCC(=O)O)C(=O)O | 0.171% [at 52.9 µM] (inactive) | 
